PI5P4Ka inh: blocks human PI5P4K alpha kinase activity | P48426 | AID 652105 | max response, % | 330,000 tested, 1.2% active | PI5P4Kalpha enzyme, ADP-Glo luminescence, 60 min; stronger effect = lower value; active means max response of -50% or lower; inconclusive means between -30% and -50%; inactive means -30% or higher; further: value at the top dose of about 77 µM; on the % scale 0 is the no-effect control and ±100 the full control effect
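ADP-Glo luminescence end-point read after a 60 min room-temperature kinase reaction of PI5P4Kalpha plus substrate, initiated with ATP at 5 microM final. Buffer: 0.038 M HEPES pH 7.4, EGTA, 0.1% CHAPS, 5% DMSO.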
G9a inh: blocks human histone lysine methyltransferase G9a; G9a H3K9 monomethylation, AlphaScreen, 2 h; Potency, µM (highest dose often 102 µM), for the others: top-dose activity, negative = inhibition, most hits filed as inhibitors; 350,000 tested, 8.8% active; AID 504332; further: potency means the concentration at half of the fitted maximal effect; on the % scale 0 is the no-effect control and ±100 the full control effect; nearly all actives have a fitted effect of over 75% in size
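G9a (20 nM) was preincubated 15 min with compound, then reacted 2 h at room temperature with 500 nM biotin-H3K9 peptide and 20 µM SAM. Monomethyl-H3K9 detected by AlphaScreen using anti-H3K9me1 antibody.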
HP1b binding inh: blocks HP1-beta chromodomain binding to methylated histone tails | P83916 | AlphaScreen HP1-beta / biotin-H3K9me3 peptide binding | Potency, µM (doses to about 114 µM), for the others: top-dose activity change, negative = inhibition, usual class: inhibitors | 390,000 tested, 0.56% active; further: potency means the concentration at half of the fitted maximal effect; nearly all actives have a fitted effect of over 70% in size
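Compound inhibition of the preformed complex between 50 nM HP1-beta and 50 nM biotinylated H3K9me3 peptide was read by AlphaScreen. Buffer was PBS pH 7.4 with 0.01% Tween-20. Incubations ran 30 min at room temperature, with 10 ug/mL donor/acceptor beads.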
PLK1 PBD block: blocks phosphopeptide binding to human PLK1 polo-box domain | 360,000 tested, 2.8% active | Plk1 PBD binding of FITC phosphopeptide, fluorescence polarization | P53350 | Potency, µM, without a hit: max response, negative = inhibition, usual class: inhibitors; further: potency means the concentration at half of the fitted maximal effect; series mostly up to about 57 µM; on the % scale 0 is the no-effect control and ±100 the full control effect; nearly all actives have a fitted effect of over 65% in size
BAZ2B inh: inhibitors of human BAZ2B bromodomain | AlphaScreen BAZ2B-H3K14Ac peptide displacement | Potency, µM (top dose mostly 114 µM), for the others: top-dose activity change, negative = inhibition, usual class: inhibitors | 360,000 tested, 4.4% active | AID 504333 | Q9UIF8; further: potency means the concentration at half of the fitted maximal effect; on the % scale 0 is the no-effect control and ±100 the full control effect; nearly all actives have a fitted effect of over 60% in size
Target sequence (Q9UIF8 whole entry, looked up): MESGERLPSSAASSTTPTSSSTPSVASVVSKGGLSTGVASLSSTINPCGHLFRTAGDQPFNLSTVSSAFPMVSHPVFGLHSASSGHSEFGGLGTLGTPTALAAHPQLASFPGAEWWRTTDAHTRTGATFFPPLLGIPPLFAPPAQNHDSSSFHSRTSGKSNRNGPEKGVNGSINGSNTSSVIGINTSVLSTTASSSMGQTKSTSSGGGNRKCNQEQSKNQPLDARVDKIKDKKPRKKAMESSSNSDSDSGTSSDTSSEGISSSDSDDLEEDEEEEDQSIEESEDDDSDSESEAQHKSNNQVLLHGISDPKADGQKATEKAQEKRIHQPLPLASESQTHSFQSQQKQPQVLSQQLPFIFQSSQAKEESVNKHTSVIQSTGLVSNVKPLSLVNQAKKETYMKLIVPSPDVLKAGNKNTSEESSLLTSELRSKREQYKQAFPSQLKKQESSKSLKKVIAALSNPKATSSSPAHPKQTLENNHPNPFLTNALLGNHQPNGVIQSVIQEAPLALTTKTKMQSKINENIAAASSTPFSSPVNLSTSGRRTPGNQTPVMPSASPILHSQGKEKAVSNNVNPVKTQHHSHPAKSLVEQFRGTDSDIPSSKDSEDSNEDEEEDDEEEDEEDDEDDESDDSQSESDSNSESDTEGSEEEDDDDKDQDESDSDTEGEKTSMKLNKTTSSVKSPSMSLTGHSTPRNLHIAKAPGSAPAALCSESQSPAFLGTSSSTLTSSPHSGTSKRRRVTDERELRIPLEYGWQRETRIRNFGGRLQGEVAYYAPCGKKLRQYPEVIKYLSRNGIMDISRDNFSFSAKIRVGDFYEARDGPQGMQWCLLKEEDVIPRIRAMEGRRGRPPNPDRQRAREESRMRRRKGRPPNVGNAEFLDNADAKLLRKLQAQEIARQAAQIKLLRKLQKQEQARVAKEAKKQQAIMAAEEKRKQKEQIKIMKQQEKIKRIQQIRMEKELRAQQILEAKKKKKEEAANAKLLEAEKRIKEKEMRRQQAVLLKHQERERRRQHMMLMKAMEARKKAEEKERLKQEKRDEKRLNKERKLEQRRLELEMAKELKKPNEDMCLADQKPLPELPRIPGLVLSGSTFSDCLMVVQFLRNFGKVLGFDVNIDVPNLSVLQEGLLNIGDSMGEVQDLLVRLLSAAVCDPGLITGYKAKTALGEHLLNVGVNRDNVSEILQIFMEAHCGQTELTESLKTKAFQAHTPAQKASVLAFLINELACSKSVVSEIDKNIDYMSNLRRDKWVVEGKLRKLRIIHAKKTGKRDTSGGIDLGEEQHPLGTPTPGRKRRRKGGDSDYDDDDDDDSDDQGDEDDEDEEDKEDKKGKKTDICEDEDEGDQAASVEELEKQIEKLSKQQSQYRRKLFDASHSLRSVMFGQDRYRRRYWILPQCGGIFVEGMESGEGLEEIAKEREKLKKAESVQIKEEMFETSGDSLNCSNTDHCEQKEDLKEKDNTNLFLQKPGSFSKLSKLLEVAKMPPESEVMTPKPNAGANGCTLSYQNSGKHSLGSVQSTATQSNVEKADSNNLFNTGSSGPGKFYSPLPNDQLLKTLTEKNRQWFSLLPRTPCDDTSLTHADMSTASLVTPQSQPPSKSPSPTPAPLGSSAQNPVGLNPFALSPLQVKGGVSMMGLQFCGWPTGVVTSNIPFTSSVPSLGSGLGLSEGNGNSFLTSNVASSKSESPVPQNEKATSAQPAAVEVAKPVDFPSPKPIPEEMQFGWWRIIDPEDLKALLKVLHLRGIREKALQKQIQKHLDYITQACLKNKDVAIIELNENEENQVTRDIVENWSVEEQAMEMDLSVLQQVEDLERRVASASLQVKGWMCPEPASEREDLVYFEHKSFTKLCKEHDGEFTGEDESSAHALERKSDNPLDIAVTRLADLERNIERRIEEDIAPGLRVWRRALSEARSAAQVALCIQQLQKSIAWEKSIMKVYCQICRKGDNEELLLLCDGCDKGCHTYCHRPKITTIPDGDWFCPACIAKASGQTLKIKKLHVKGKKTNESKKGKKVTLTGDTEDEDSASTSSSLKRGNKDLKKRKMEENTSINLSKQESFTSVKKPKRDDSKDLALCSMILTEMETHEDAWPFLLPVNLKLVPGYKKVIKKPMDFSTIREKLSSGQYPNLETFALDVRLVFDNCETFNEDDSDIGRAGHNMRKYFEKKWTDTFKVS
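Compounds, titrated to a top concentration of 110 uM, were incubated 30 min at room temperature with preformed BAZ2B/acetyl-K14 H3 peptide complex (50 nM each). Proximity signal was measured by AlphaScreen after 20 min with beads.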
JMJD2A Tudor inh: blocks the human JMJD2A Tudor domain | O75164 | AlphaScreen JMJD2A-Tudor / H3K4me3 peptide binding | Potency, µM (highest dose often 114 µM), for the others: at the highest dose activity change, negative = inhibition, usual class: inhibitors | 390,000 tested, 4.4% active | AID 504339; further: potency means the concentration at half of the fitted maximal effect; on the % scale 0 is the no-effect control and ±100 the full control effect; nearly all actives have a fitted effect of over 50% in size
* hit, by the source's call; ? = inconclusive; nt = not tested or not shown; ! = not active in a repeat; [ ] = remark or other dose. Rows were chosen to be rich in hits. Some 12% of all compounds tested hit in one or more screens of this group. Unless noted, the call rests on the fitted dose curve; in most records, active means well fitted curve in the direction sought with a large enough effect; inconclusive means small, poorly fitted or top-dose-only effect, or another doubt; inactive means no such curve, though single readings can be large; an effect the other way counts as inactive or inconclusive.

SMILES | PI5P4Ka inh | G9a inh | HP1b binding inh | PLK1 PBD block | BAZ2B inh | JMJD2A Tudor inh
O=P(O)(O)COc1ccccc1O | nt | -10% | 34% | 1% | ? | -20%
CC(C)(C)c1ccc(-c2n[nH]c(=S)n2CCCN2CCOCC2)cc1 | 2 | 6.3µM* | 4% | -11% | -33% | 10µM*
COC(=O)C1=Nc2ccccc2/C1=C\c1c(O)n(-c2ccc(Br)cc2)c(=O)[nH]c1=O | -102* | 16µM* | -11% | 1.7µM* | 56µM* | ?
COC(=O)C1=C(c2ccc(F)cc2F)C[C@@H]2CC[C@H]1N2C(=O)NC1CCCCC1 | 0 | 6%[0.501 µM] | 36% | 3% | 4% | 6%
CCOC(=O)c1ccc(N2C(=O)CC(N3CC=C(c4ccc(F)cc4)CC3)C2=O)cc1 (centres undefined) | 1 | 3.2µM* | 1% | -16% | 8% | -34%
Cn1c(=O)oc2cc(S(=O)(=O)N3CCC(C(=O)N4CC=C(c5ccccc5)CC4)CC3)ccc21 | 18 | 50µM* | 34% | -10% | -3% | -15%
N/C(=N\[N+](=O)[O-])N/N=C/c1ccc(O)cc1 | nt | 3% | 23% | -10% | -3% | 0%
CCc1ccc(N2C(=O)NC(=O)/C(=C/c3cccn3CCOc3ccc(C(C)CC)cc3)C2=O)cc1 (centres undefined) | -53* | 10%[59 µM] | 13% | -11% | -36% | -17%
Cc1c(C(=O)c2cccc3ccccc23)c2cccc3c2n1[C@H](CN1CCOCC1)CO3 | 1 | 11µM*! | -9% | -19% | nt | 56µM*
O=C(C(=O)N1CCc2ccccc2C1)c1cn(CC(=O)N2CCCCC2)c2ccccc12 | 1 | 40µM* | 38% | -21% | -4% | -21%
CCc1ccc(-n2nc(C)c3c2NC(=O)CSC3c2ccc(OC)cc2OC)cc1 (centres undefined) | nt | 9%[59 µM] | 52% | nt | 8% | 26%
O=C(Oc1ccccc1)N(c1ccccc1)c1ccccc1 | 1 | nt | -17% | -3% | 46% | -17%
Cc1cc(O)c2c(c1)C(=O)C13C(=C2O)C(=O)[C@H]2[C@@H](O)[C@@H]1[C@H]1[C@H](O)[C@@H]3C(=O)C3=C(O)c4c(O)cc(C)cc4C(=O)C312 (some centres undefined) | -53* | -25%[12.7 µM] | 27% | -14% | -7% | ?
Cc1cc(NC(=O)c2cccn(Cc3cccc([N+](=O)[O-])c3)c2=O)no1 | nt | 5%[59 µM] | 9% | nt | -6% | -18%
COc1ccc(OC)c(C2=NOC(C(=O)N3CCC4(CC3)OCCO4)C2)c1 (centres undefined) | nt | -2%[12.7 µM] | -1% | -9% | 7% | 25µM*
CC(C)c1cccc(O)c(=O)c1 | 9 | 11µM*! | 49% | 2% | 56µM* | -23%
C[C@@H]1O[C@@H](OC2CC(O)C3(CO)C4C(CCC3(O)C2)C2(O)CCC(C3=CC(=O)OC3)C2(C)C[C@H]4O)[C@H](O)[C@H](O)[C@H]1O (some centres undefined) | nt | 29%[59 µM] | nt | nt | nt | nt
CC[C@H](C)[C@H](NC(=O)[C@H](CCCN=C(N)N)NC(=O)[C@H](CCCN=C(N)N)NC(=O)[C@H](CC(C)C)NC(=O)[C@H](Cc1ccccc1)NC(=O)CNC(=O)CNC(=O)[C@@H](N)Cc1ccc(O)cc1)C(=O)O | nt | 41%[59 µM] | nt | nt | nt | nt
CC(=O)NC(Cc1ccc(N(CCCl)CCCl)cc1)C(=O)NC(CC(C)C)C(=O)O (centres undefined) | 9 | 50µM* | 15% | -3% | ? | -27%
N/C(=N\[N+](=O)[O-])N1CCN(C(=O)c2ccccn2)CC1 | -2 | 16% | 13% | -9% | ? | -9%
Oc1ccc2c3c1O[C@H]1c4oc5ccccc5c4C[C@@]4(O)C(C2)N(CC2CC2)CC[C@]314 | nt | -3%[59 µM] | nt | nt | nt | nt
Cc1cccnc1-n1c(-c2ccco2)nc2ccccc2c1=O | -6 | 50µM* | 22% | 1% | -6% | 13%
O=c1[nH]c(=O)n(Cc2ccccc2)c(O)c1C=NCCCO | -9 | -31%[59 µM] | 29% | 9% | 6% | 21%
CCC1CCCCN1CCCNS(=O)(=O)c1ccc2c(c1)oc(=O)n2C (centres undefined) | 2 | nt | 50% | 0% | -19% | -15%
COCCN1C(=NCCCOC(C)C)N[C@@H](c2ccccc2)C(C(=O)OC)=C1C | -5 | nt | 29% | -5% | 7% | ?
SMILES | PI5P4Ka inh | G9a inh | HP1b binding inh | PLK1 PBD block | BAZ2B inh | JMJD2A Tudor inh
COc1ccc(CCCc2nnc(SCC(=O)Nc3ccc(C)c(C)c3)o2)cc1 | nt | 22µM* | 3% | 5% | -26% | ?
C(#CCN1CCCCC1)COCc1ccccc1 | -3 | nt | 49% | -7% | -14% | -5%
Cc1cccc(OCCn2cccc2/C=C2/C(=O)NC(=O)N(Cc3ccco3)C2=O)c1 | -57* | nt | 20% | 1.9µM* | 45µM* | -29%
C=CCN1CCC23c4c5ccc(O)c4OC2/C(=N/N=C2\CCC4(O)C6Cc7ccc(O)c8c7C4(CCN6CC=C)C2O8)CCC3(O)C1C5 (centres undefined) | nt | 25µM* | nt | nt | nt | nt
CCOC(=O)[C@@]1(C#N)[C@@H]2C=CC(C(N)=O)=CN2[C@@H](C(N)=O)[C@@H]1c1cccc(Cl)c1 | -29 | 5%[12.7 µM] | -19% | 27µM* | -11% | -15%[11.4 µM]
Cc1cccc(NC(=S)NC2CC3CCC(C2)N3Cc2ccco2)c1 (centres undefined) | nt | ? | 5% | -3% | 12%[57.1 µM] | -9%
CC(=O)N1C[C@H](O)C[C@H]1C(=O)O | -7 | -16%[59 µM] | 28% | ? | 8% | ?
CCN(CC)C(=O)c1ccc(NC(=O)c2cn(-c3ccccc3)nc2-c2ccc(OC)cc2)cc1 | -3 | 5% | 32% | 5% | -25% | -21%
Cc1ccc(N)c(C(=O)c2ccccc2)c1 | nt | ? | -13% | -2% | ? | ?
Clc1ccccc1CN1CCN(c2ccccc2)CC1 | nt | ? | ? | -4% | 50µM* | 3.5µM*
CC1(C)C(O)CC(=O)[C@]2(C)C1CC(=O)[C@]1(C)C2CC[C@@]2(C)C(c3ccoc3)OC(=O)C3O[C@@]321 (some centres undefined) | nt | -6%[2.33 µM] | nt | nt | nt | nt
COc1cccc(N2C(=O)NC(=O)C3(Cc4cc(C)ccc4N(C)C3)C2=O)c1 (centres undefined) | -6 | 2.8µM* | 42% | -20% | 5% | ?
COc1cc(CNC(=O)CCCC/C=C/C(C)C)ccc1O | 0 | 4%[59 µM] | 51% | -5% | 9% | -6%
CC/C(=N\Nc1ccccc1)c1c(O)n(C)c(=O)n(C)c1=O | -5 | 22µM* | 24% | -5% | -30% | -18%
COc1ccc(Cn2c(O)c(/C=N/NC(=O)c3ccccc3)c(=O)[nH]c2=O)cc1 | ? | -44%[59 µM] | 36% | -3% | 50µM* | 79µM*
CCN1C(=O)C(=C2C=C(C)N(Cc3ccco3)C(C)=C2)C(=O)N(CC)C1=S | 0 | 53% | 77% | -11% | 32% | 20%
CC1C(=O)OC2CCN3CC=C(COC(=O)[C@](C)(O)[C@]1(C)O)C23 (some centres undefined) | nt | -10%[2.33 µM] | nt | nt | nt | nt
CCCC(C)c1nnc(NC(=O)CCS(=O)(=O)c2ccccc2)s1 (centres undefined) | -22 | 4µM* | ? | 4.7µM* | ? | 50µM*
CC(C)(C)c1ccc(C(=O)NCCN2CCOCC2)cc1 | 2 | nt | 44% | -4% | nt | -16%
Cc1ccccc1C(=O)NNC(=S)NC(=O)COc1ccccc1 | nt | 0.56µM* | ? | 30µM* | ? | 4.5µM*
CCOC(=O)[C@]12Cc3cc(OC)ccc3[C@H]1N(Cc1ccccc1)C(=O)c1cc(F)c(F)cc12 | 11 | nt | 25% | -12% | nt | -20%
COc1ccc(/C=C/C=C2C(=O)NC(=S)NC2=O)cc1 | -50* | nt | -26% | 0.53µM* | nt | -31%
COCCn1c(-c2ccccc2)cc(C(=O)O)c1C | -14 | nt | -18% | 24µM* | nt | -20%[11.4 µM]
CCCCCCC(Cl)(Cn1ccnc1)c1ccccc1 (centres undefined) | -7 | nt | 0% | -9% | nt | -31%
NC(=O)Cn1cc(C=C2C(=O)NC(=O)NC2=O)c2ccccc21 | -21 | ? | 14%[57 µM] | ? | ? | -25%
